Vif imaging – HIV Vif self-association inhibitors, primary screen, imaging, HEK293T, single point; HEK293T cells, Vif self-association by quenched fluorescence, 24 h; inhibition, % at 7.49 µM; 340,000 compounds, 0.35% hits; in the data active = inhibition above about 50%, passing the limit was not always enough; inconclusive = no clear call, values can overlap the other calls; inactive = below about 31%
MITF act – activators of MITF-driven TRPM1 promoter reporter, primary screen, cell-based, SK-MEL-5, luciferase, single point. SK-MEL-5 TRPM1-promoter luciferase, 24 h; % of positive control, neutral wells = 0. activation, % at 12.5 µM. 300,000 compounds, 0.75% hits. AID 588334, 2011;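 active = mean activation of at least 80% with every replicate also reaching 80%; inconclusive = mean reaches 80% but some replicate falls short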
esBAF inh – Bmi1 luciferase reporter increase in mESCs, primary screen, esBAF inhibitor project, mouse ES cells, Bmi1 luciferase knock-in, single point. 350,000 compounds, 2% hits. 24 h; 100% = twice the neutral-well signal. reporter increase, % at 12.5 µM; in the data active = activation above about 40%; inconclusive = no clear call, values can overlap the other calls;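 also: a rise in the Bmi1 reporter signal indicates esBAF inhibition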
Wnt act – Wnt/beta-catenin pathway activators, primary screen, cell-based, plate reader, single point | Wnt/beta-catenin reporter cell assay, activator | activation, % at 9.35 µM | 300,000 compounds, 1.2% hits | AID 743398, 2014; in the data active = activation above about 30%, passing the limit was not always enough; inconclusive = no clear call, values can overlap the other calls
N-glyco inh – increase of ERlucT glycosylation luciferase signal, primary screen, N-linked glycosylation inhibitor project, D54 ERlucT cells, luminescence, set 2 | 360,000 compounds, 0.23% hits | reporter increase, % at 12.5 µM | AID 588692, 2011 | D54 ERlucT glycosylation luciferase reporter, 24 h; percent of 100 nM tunicamycin response;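 active = mean luciferase reporter signal, scaled so untreated is 0 and the glycosylation-blocking control 100, at or above a set limit in every replicate; inconclusive = mean reaches the limit but not every replicate does; inactive = mean below the limit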;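 also: luciferase carries N-glycosylation sites so blocking glycosylation raises the light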
PvdQ acylase – P. aeruginosa PvdQ acylase inhibitors, primary screen, biochemical, fluorescence, plate reader and imaging, single point; AID 488965, 2010; inhibition, % at 10 µM; PvdQ acylase [Pseudomonas aeruginosa LESB58]; 340,000 compounds, 0.063% hits; purified PvdQ acylase; in the data active = inhibition above about 30%, passing the limit was not always enough; inconclusive = no clear call, values can overlap the other calls
Each line names hits and unclear results; the compound was inactive in the other large screens. Sampled rows, rich in hits. Any-hit rate of the full collection: about 2.9%.

O=C(NC1CCCCC1)N[C@@H]1CC[C@@H](CCNS(=O)(=O)c2ccccc2)O[C@@H]1CO	none (no result: Vif imaging, MITF act, Wnt act, N-glyco inh, PvdQ acylase)
CNc1nc(-c2ccc3c(c2)CCN3C(=O)c2cccc(F)c2)cs1	none (no result: esBAF inh)
COCC(=O)Nc1c(C(=O)Nc2cccc(OC)c2)oc2ccccc12	MITF act 97, Wnt act inconclusive
Cn1cnc(S(=O)(=O)N2C[C@@H](O)COC[C@@H]3O[C@@H](CC(=O)NCc4cc(F)cc(F)c4)CC[C@H]32)c1	none (no result: Vif imaging, MITF act, Wnt act, N-glyco inh, PvdQ acylase)
O=C(C[C@@H]1C[C@@H]2c3cc(NC(=O)CC4CC4)ccc3O[C@@H]2[C@H](CO)O1)NCc1ccc(Cl)cc1	none (no result: Vif imaging, MITF act, Wnt act, N-glyco inh, PvdQ acylase)
C[C@@H]1CN([C@H](C)CO)S(=O)(=O)c2ccc(-c3ccc(F)cc3)cc2O[C@@H]1CN(C)CC1CC1	none (no result: Vif imaging, MITF act, Wnt act, N-glyco inh, PvdQ acylase)
O=C(c1cc2ccccc2o1)N1CCCC1	none (no result: esBAF inh)
Nc1ccc2nn(-c3ccccc3)nc2c1	esBAF inh 57.5
Cc1c(Cl)cccc1NC(=O)CNc1ccccc1F	none (no result: esBAF inh, Wnt act)
Fc1cccc(Nc2ncnc3c2cnn3-c2ccccc2)c1	esBAF inh 57 (no result: Vif imaging)
Cc1ccc(NC(=S)N2CCC(c3ccccc3)C2)c(Cl)c1 (stereo not given)	Wnt act 42 (no result: esBAF inh)
COCCn1c(/C=C/c2ccccc2)nc2ccccc21	MITF act 96.8, esBAF inh 36.5
COc1ccc(-c2csc(Nc3ccc(C)cn3)n2)cc1	none (no result: esBAF inh)
COc1ccc2c(c1)[C@H]1[C@H](CO2)[C@H](c2ccccc2)[C@]2(C)C(=O)Nc3cc(C)ccc3C(=O)N12	N-glyco inh 51
COc1ccc(C2Nc3ccc4ccccc4c3-c3c2c(=O)oc2ccccc32)cc1 (stereo not given)	N-glyco inh 108.8 (no result: Wnt act)
CC#CCN1c2ccccc2[C@]23C[C@@H](C(=O)OC)N(C(=O)c4ccco4)C2=NC(C(=O)OC)=C(C(=O)OC)[C@H]13	none (no result: Vif imaging)
Cc1ccc(-n2nnc3c(=O)n(CC(=O)OCc4ccccc4)cnc32)cc1	Vif imaging 75.4 (no result: MITF act)
Cc1ccc(-c2cc(-c3ccccc3C)[nH]n2)c(O)c1	none (no result: Wnt act)
O=C(O)c1ccc(N/N=C2/CCCc3ccccc32)cc1	esBAF inh 59.2
CNS(=O)(=O)c1cccc(C(=O)Nc2cccc(Cl)c2)c1	esBAF inh 48 (no result: MITF act, Wnt act)
O=C(CSCc1ccccc1Cl)N1CCN(c2ccccn2)CC1	esBAF inh 58 (no result: Wnt act)
c1ccc(CCn2nnc3ccccc32)cc1	MITF act 97.8, Wnt act 54.1
COc1ccc(-n2ncc3c(NCc4cccnc4)ncnc32)cc1	esBAF inh 55, Wnt act 43
c1ccc2sc(SCSc3nc4ccccc4s3)nc2c1	none
Nc1ccc(S(=O)(=O)c2ccc(N)nc2)cc1	Vif imaging 57 (no result: MITF act, PvdQ acylase)
CCCCc1nc2cc(C(=O)N3CCCC(COC)C3)ccc2o1 (stereo not given)	esBAF inh 63
CO[C@@H]1CN(C)C(=O)c2cc(NS(C)(=O)=O)ccc2OC[C@@H](C)N(C(=O)C2CC2)C[C@H]1C	none (no result: Vif imaging, MITF act, Wnt act, N-glyco inh, PvdQ acylase)
CCN1C(=O)[C@H]2[C@@H](c3ccc(C)cc3)N3C(=O)N(c4ccc(C)cc4)C(=O)[C@@]3(CC)[C@H]2C1=O	esBAF inh 47
COc1cccc(NC(=O)C(=O)NCc2ccncc2)c1	MITF act inconclusive, esBAF inh 52
COCC1CCN(C(=O)c2ccc3oc(CCCc4ccccc4)nc3c2)C1 (stereo not given)	esBAF inh 46
Cc1nc2ccc(NC(=O)c3ccccc3)cc2s1	Wnt act inconclusive (no result: esBAF inh)
CC(C)c1ccc(Nc2ncc3c(n2)CCN(C(=O)Nc2ccc(F)c(Cl)c2)C3)cc1	esBAF inh 56 (no result: MITF act, PvdQ acylase)
CO[C@@H]1CN(C)C(=O)c2cc(NC(=O)Nc3ccccc3)ccc2OC[C@H](C)N(C(=O)CN(C)C)C[C@@H]1C	none (no result: Vif imaging, MITF act, Wnt act, N-glyco inh, PvdQ acylase)
CCCNC(=O)C[C@H]1C[C@@H]2c3cc(N(C)C)ccc3O[C@@H]2[C@@H](CO)O1	none (no result: Vif imaging, MITF act, Wnt act, N-glyco inh, PvdQ acylase)

Screening data deposited in PubChem by Broad Institute.
